This is a sample that favours compounds with a hit; in the whole collection about 9.2% have one here.
Rab9 promoter act: Rab9 promoter activation. Huh7 Rab9 promoter-luciferase reporter, luminescence, 24 h. Potency, µM (series often up to 9.22 µM), hits mostly activators. hit rate 2.8% among 320,000; also: nearly all actives have a fitted effect of over 60% in size
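Huh7 cells stably carrying Rab9 promoter–luciferase reporter, plated 1500 cells/well, compound added after 2 h and incubated 24 h at 37 °C; luciferase luminescence then read after 10 min with detection reagent.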
ELG1 genotoxic: inducers of genotoxicity in HEK293T ELG1-luciferase cells. HEK293T ELG1-luciferase reporter, luminescence, 16 h. Potency, µM (series often up to 46 µM), hits mostly activators. hit rate 1.3% among 330,000. AID 504466; also: nearly all actives have a fitted effect of over 60% in size
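Reporter readout depends on ELG1 protein level, which increases with genetic stress. After 16 hr compound exposure at 37 °C, luciferase activity was quantified using ONE-Glo.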
FLuc modulator: counter-screen for miR-21 project: firefly luciferase inhibitors or activators. purified FLuc, Km substrates, luminescence inhibition. P08659. hit rate 6.9% among 360,000. AID 588342. Potency, µM (doses to about 57.5 µM), hits mostly inhibitors; also: nearly all actives have a fitted effect of over 55% in size
Target sequence (P08659 whole entry, looked up): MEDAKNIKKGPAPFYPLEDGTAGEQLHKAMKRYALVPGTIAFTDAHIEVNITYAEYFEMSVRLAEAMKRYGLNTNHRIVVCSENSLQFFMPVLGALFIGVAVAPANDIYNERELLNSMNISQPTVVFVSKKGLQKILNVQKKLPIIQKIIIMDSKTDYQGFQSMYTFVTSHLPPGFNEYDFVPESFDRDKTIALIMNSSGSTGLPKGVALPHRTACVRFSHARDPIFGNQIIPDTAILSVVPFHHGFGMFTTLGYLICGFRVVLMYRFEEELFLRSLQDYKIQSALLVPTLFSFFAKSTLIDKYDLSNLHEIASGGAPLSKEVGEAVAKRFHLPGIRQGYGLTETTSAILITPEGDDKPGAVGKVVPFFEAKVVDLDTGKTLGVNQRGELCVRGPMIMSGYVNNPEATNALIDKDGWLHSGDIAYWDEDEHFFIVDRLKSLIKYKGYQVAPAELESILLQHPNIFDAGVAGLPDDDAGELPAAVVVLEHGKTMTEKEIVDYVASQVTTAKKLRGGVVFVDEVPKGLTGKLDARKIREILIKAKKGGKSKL
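Biochemical qHTS of compounds, final roughly 60 µM downward over six points, against 10 nM purified firefly luciferase using Km concentrations of substrates (10 uM D-luciferin, 10 uM ATP) in Tris acetate pH 7.5 buffer; luminescence output.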
SMN2 splice enh: SMN2 splice variant enhancement. HEK293 SMN2-luciferase splicing reporter, luminescence, 30-36 h. hit rate 2.8% among 210,000. Potency, µM (titrated, usually from 46.1 µM), hits mostly activators; also: nearly all actives have a fitted effect of over 55% in size
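qHTS luciferase splicing reporter: luminescence rises when SMN2 exon 7 is included in transfected HEK293 cells. Compound exposure lasted 30-36 h at 37C, with 4.5 mM final sodium butyrate as control, followed by a ONE-Glo read.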
NPC1 promoter act: activates the NPC1 promoter; Huh7 NPC1 promoter luciferase reporter, 24 h; hit rate 2.4% among 320,000; Potency, µM (highest dose often 9.22 µM), most hits filed as activators; also: nearly all actives have a fitted effect of over 60% in size
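Readout is luciferase luminescence, reflecting NPC1 promoter activation in stably transfected Huh7 cells after 24 h compound exposure at 37 °C in reduced-serum medium with 10% FBS.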
ELG1 DNA repair: ELG1-dependent DNA repair inhibition; Potency, µM (top dose mostly 46.1 µM), usual class: inhibitors; AID 504467; hit rate 2.3% among 330,000; HEK293T ELG1-luciferase reporter, luminescence, 16 h; DNA damage induced by 5-fluorouridine; also: nearly all actives have a fitted effect of over 55% in size
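Cells (2,000 per well) received 5-fluorouridine plus test compound or DMSO and were incubated 16 hr at 37 °C, 5% CO2. Luciferase activity was read by luminescence 30 min after ONE-Glo addition; signal suppression marked inhibition of damage-induced ELG1 function.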
A number is an active result; . = inactive; ? = inconclusive; / = not tested or not shown; [ ] = remark or other dose. Calls follow the shape of the dose curve; as a rule, active = well fitted curve in the direction sought with a large enough effect; inconclusive = small, poorly fitted or top-dose-only effect, or another doubt; inactive = no such curve, though single readings can be large; an effect the other way counts as inactive or inconclusive.

SMILES	Rab9 promoter act	ELG1 genotoxic	FLuc modulator	SMN2 splice enh	NPC1 promoter act	ELG1 DNA repair
Cc1nn(Cc2ccccc2Cl)c2sc(C(=O)NC(C)(C)C)cc12	.	.	.	.	.	.
O=C(O)CCC(=O)Nc1ccc(C(=O)OC2CCCCC2)cc1	.	.	13µM	.	.	?
Nc1ccc(C(=O)OCCCc2nc3cc4ccccc4cc3[nH]2)cc1	.	.	15µM	/	.	?
CCc1ccc(-c2cc(C(=O)N/N=C/c3ccccn3)[nH]n2)cc1	.	.	7.6µM	.	.	.
COc1ccc(CN2CCN(Cc3c[nH]c4ccccc34)CC2CCO)c(F)c1 (stereo not drawn)	.	.	.	/	?	?
CC1CCN(C(=O)C(C)Sc2nc(-c3ccccc3)cc(C(F)(F)F)n2)CC1 (stereo not drawn)	.	.	.	.	.	?
COc1ccc(CN(C(=O)CSc2nnc(-c3c[nH]c4ccccc34)o2)c2ccc(F)cc2)cc1OC	.	.	?	.	.	5.2µM
CCCCCCCCCCCCCCCC(=O)NCC(=O)O	/	/	/	.	/	/
CN(C)c1ccc(-c2nnc(-c3ccccc3F)o2)cc1	0.45µM	?	1.2µM	/	0.35µM	?
CC1Cc2ccccc2N1C(=O)CSc1nnc(Cc2ccccc2)n1CCc1ccccc1 (stereo not drawn)	.	.	.	.	.	18.4µM
Cc1ccc(S(=O)(=O)N2CCN(c3ccc([N+](=O)[O-])c(NCCN4CCOCC4)c3)CC2)cc1	.	.	.	.	.	?
CN(C)S(=O)(=O)c1ccc(C(=O)Nc2ccc(OCC(=O)N3CCOCC3)cc2)cc1	.	.	15.1µM	.	.	.
COc1ccc(CN(C(=O)CSc2nnc(-c3ccc(F)cc3)o2)c2ccc(F)cc2)cc1	.	.	.	.	.	?
CCCCC[C@H](O)/C=C/[C@@H]1[C@H](C/C=C\CCCC(=O)O)[C@@H](O)C[C@H]1O	/	/	/	.	/	/
CCOC(=O)c1c(C)oc2ncnc(Nc3cc(C)cc(C)c3)c12	/	/	.	/	/	/
CCOC(=O)c1sc2nc(CC(=O)OC)nc(NCc3ccc(F)cc3)c2c1C	.	.	.	.	.	?
O=C(Nc1ncc(Cc2ccc(C(F)(F)F)cc2)s1)c1ccc(-c2cccc([N+](=O)[O-])c2)o1	.	.	.	.	.	21µM
O=C(Nc1cccc(-c2nc3ccccc3s2)c1)c1ccc2c(c1)OCO2	.	.	12µM	.	.	.
O=C(c1ccc(CSc2ccc(Cl)cc2)cc1)N1CCCC1	?	.	19µM	.	.	.
Cc1ccc(S(=O)(=O)NCC(=O)OCC(=O)c2cc(C)n(-c3ccccc3)c2C)cc1	.	.	15µM	?	.	?
O=C(c1c[nH]c2ccccc12)N1CCN(Cc2ccccc2)CC1	.	.	21.3µM	.	.	.
Cc1ccc(NC(=O)CN2C(=O)C3C4C=CC(C4)C3C2=O)cc1S(=O)(=O)N(C)C (stereo not drawn)	.	.	.	.[1.84 µM]	.	.
CC(OC(=O)c1ccc2ncsc2c1)C(=O)Nc1cccc(Cl)c1 (stereo not drawn)	.	.	.	/	.	.
CSc1ccccc1NC(=O)c1cnc2scc(C)n2c1=O	.	18.4µM	?	?	.	?
COc1ccccc1Nc1nc(-c2cccnc2)cs1	?	.	13.5µM	/	?	?
SMILES	Rab9 promoter act	ELG1 genotoxic	FLuc modulator	SMN2 splice enh	NPC1 promoter act	ELG1 DNA repair
CC1N(C)c2cc(NC(=O)c3ccco3)ccc2C1(C)C (stereo not drawn)	1µM	?	9.53µM	15.8µM	3.16µM	?
O=C(Nc1ccc(Nc2ccncc2)cc1)c1ccc(Nc2ccnc3ccc([N+](=O)[O-])cc23)cc1[N+](=O)[O-]	.	.	.	/	.	.
Cc1cc(C)c2c(c1)c(C)cc1nnc(SCC(=O)c3ccc(F)cc3)n12	/	/	.	/	/	/
Cc1ccc(CSCC(=O)N2CCN(c3ccccc3)CC2)cc1	.	.	.	.	.	.
COC(=O)c1sccc1NC(=O)c1cccs1	.	.	.	/	.	.
C=CC[C@H](CC(=O)N[C@H](CO)Cc1ccccc1)C(=O)N[C@@H](COC(=O)[C@@H](CC=C)CC(=O)OC(C)(C)C)Cc1c[nH]c2ccccc12	/	.	/	/	/	?
CC1CCCCN1CCNC(=O)c1ccc(Cn2c(SCc3ccccc3)nc3cccnc32)cc1 (stereo not drawn)	/	/	13µM	.	/	/
COc1ccc(CNC(=O)c2cccs2)cc1	.	.	.	.	.	.
c1ccc2[nH]c(-c3cscn3)nc2c1	?	?	13µM	13µM	?	?
Oc1c(Br)cc(C2N=C(c3ccccc3)NO2)cc1Br (stereo not drawn)	.	.	17µM	.	.	?
CN(C)c1ccc(C2Nc3ccccc3C(=O)N2CCCN2CCOCC2)cc1 (stereo not drawn)	.	.	4.78µM	/	.	?
CC(=O)Nc1ccc(NC(=O)CSc2nccn2Cc2ccccc2)cc1	.	.	.	.	.	20.6µM
C[C@H]1CN([C@@H](C)CO)C(=O)c2cccc(NC(=O)Nc3ccc(C(F)(F)F)cc3)c2O[C@@H]1CN(C)C(=O)Nc1ccc(F)cc1	/	.	/	/	/	?
COc1ccc(OCC(O)Cn2c(Nc3cccc(C)c3)nc3c2c(=O)n(C)c(=O)n3C)cc1 (stereo not drawn)	.	.	.	.	.	18.4µM
CCN(c1ccc(OCC(=O)OCC(=O)c2c(N)n(C)c(=O)n(C)c2=O)cc1)S(=O)(=O)c1ccccc1	.	.	12µM	.	.	?
CCC(CC)c1nn2c(=O)cc(COc3ccc(NC(=O)c4ccccc4C)cc3)nc2s1	/	/	.	.	/	/
CCCCC(CCC(=O)NNC(=O)Cc1ccccc1)C(=O)O (stereo not drawn)	.	.	.	.[1.84 µM]	.	.
O=C(CSc1nc(-c2ccccc2)nc2c1Cc1ccccc1O2)Nc1ccc(C(=O)O)cc1	.	.	7.6µM	.	.	.
COc1cc(/C=C/c2ccc3c(Br)cc(Br)c(O)c3n2)ccc1O	.	?	.	/	.	?
Cn1c(=O)c2c(nc(CN3CCc4ccccc4C3)n2Cc2cccc(Cl)c2)n(C)c1=O	.	.	.	.	.	?
CCOC(=O)C(CCc1ccccc1)NC(C)C(=O)N1Cc2ccccc2CC1C(=O)O (stereo not drawn)	/	/	/	.	/	/
COC(=O)c1sc(NC(=O)c2ccc(C)o2)nc1C	2.8µM	?	5.4µM	1.6µM	?	?
CC(C)CN(C(=O)CN(C)CC(=O)Nc1ccc(Cl)c(C(F)(F)F)c1)c1c(N)n(CC(C)C)c(=O)[nH]c1=O	/	.	/	/	/	.
CCOc1ccc(-c2ccc(SCC(=O)NCC3CCCO3)nn2)cc1 (stereo not drawn)	3.16µM	.	5.36µM	15.8µM	?	?
NC(=O)CSc1nnnn1-c1cccc(O)c1	/	/	.	/	/	/
COc1ccc(-c2cc(=O)n(-c3ccc([N+](=O)[O-])cc3)[nH]2)cc1	.	.	21.3µM	.	.	?
Cc1oc2ncn(CC(C)C)c(=O)c2c1C(=O)NCCCN1CCCCC1C (stereo not drawn)	/	/	.	/	/	/
Cc1ccc(NC(=O)CN(C)C(=O)CSc2nnc(NC(C)C)s2)cc1	.	.	.	/	.	.
O=P(c1ccccc1)(c1ccccc1)C(O)c1ccc(Br)cc1 (stereo not drawn)	.	.	.	/	.	.
COC(=O)c1cc(Cl)c(NC(=O)/C=C/c2ccc(Cl)cc2Cl)cc1OC	.	?	.	.	.	.

Source: PubChem
